EPAC1 antagonist – qHTS for Antagonist of cAMP-regulated guanine nucleotide exchange factor 3 (EPAC1): primary screen; 0.14% of 360,000 active; Potency, µM (series often up to 115 µM), without a hit: top-dose activity change, negative = inhibition, actives largely listed as inhibitors; Rap guanine nucleotide exchange factor 3 (Homo sapiens), O95398; EPAC1 GEF assay, Rap1b-BODIPY-GDP exchange fluorescence;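 also: plate controls were vehicle for no effect and positive control for full effect; nearly all actives have a fitted effect of over 50% in size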
EPAC2 ag – qHTS for Agonist of cAMP-regulated guanine nucleotide exchange factor 4 (EPAC2): primary screen; Rap guanine nucleotide exchange factor 4 (Homo sapiens), Q8WZA2; 0.079% of 360,000 active; Potency, µM (titrated, usually from 154 µM), for the others: top-dose activation, usual class: activators; EPAC2 activation, biochemical qHTS; response scale: 100% = 6.5 mM cAMP response; also: nearly all actives have a fitted effect of over 50% in size
Target sequence (Q8WZA2 whole entry, looked up): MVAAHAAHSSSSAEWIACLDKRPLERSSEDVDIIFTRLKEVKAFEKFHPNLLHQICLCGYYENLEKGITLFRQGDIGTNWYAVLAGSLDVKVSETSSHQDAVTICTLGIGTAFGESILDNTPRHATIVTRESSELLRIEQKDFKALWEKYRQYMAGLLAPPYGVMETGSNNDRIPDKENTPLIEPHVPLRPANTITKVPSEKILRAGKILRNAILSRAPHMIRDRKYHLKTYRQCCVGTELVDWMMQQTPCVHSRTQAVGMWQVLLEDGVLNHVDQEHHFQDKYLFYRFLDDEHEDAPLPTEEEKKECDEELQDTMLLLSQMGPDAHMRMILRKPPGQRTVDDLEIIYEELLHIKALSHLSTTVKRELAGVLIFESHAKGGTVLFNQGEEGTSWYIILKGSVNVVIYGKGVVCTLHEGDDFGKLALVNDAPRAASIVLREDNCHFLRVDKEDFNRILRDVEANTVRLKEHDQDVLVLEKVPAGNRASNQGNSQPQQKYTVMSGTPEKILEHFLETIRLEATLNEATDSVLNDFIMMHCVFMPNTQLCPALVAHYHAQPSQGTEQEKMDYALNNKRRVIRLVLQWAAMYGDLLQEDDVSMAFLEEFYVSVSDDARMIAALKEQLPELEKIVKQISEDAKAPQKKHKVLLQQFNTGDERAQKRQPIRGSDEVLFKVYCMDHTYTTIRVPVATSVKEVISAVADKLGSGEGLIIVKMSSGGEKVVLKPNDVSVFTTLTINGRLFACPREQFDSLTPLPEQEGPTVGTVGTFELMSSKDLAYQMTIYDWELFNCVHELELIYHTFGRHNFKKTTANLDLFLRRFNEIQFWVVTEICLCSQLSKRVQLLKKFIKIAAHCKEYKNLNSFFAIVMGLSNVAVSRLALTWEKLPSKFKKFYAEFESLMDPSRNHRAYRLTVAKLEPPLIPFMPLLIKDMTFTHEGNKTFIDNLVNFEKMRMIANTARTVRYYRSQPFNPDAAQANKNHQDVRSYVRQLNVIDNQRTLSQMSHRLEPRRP
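Each well held 100 nM EPAC2, 250 nM RAP1B-BODIPY-GDP and 50 uM GDP. Fluorescence, read at 5-min intervals to 30 min, was referenced to a 6.5 mM cAMP positive control.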
BRCA1 expr act – qHTS Assay to Identify Small Molecule Activators of BRCA1 Expression | Potency, µM (top dose mostly 46.1 µM), inactives show top-dose activation, most hits filed as activators | MCF7-BRCA1-FFLuc reporter, luminescence, 48 h; response scale: scaled: vehicle 0%, 10 µM genistein 100% | 1.1% of 380,000 active; also: nearly all actives have a fitted effect of over 80% in size
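Cells: MCF7-BRCA1-FFLuc, 2000/well. Exposure: 48 h, 37 °C, 5% CO2. Read: luminescence, 15 min post-substrate. Controls: genistein 10 microM (maximal activation), DMSO (neutral).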
EPAC1 agonist – qHTS for Agonist of cAMP-regulated guanine nucleotide exchange factor 3 (EPAC1): primary screen; Rap guanine nucleotide exchange factor 3 (Homo sapiens), O95398; EPAC1 agonist qHTS, biochemical assay; response scale: 100% = response to 6.5 mM cAMP; Potency, µM (top dose mostly 154 µM), for the others: at the highest dose activation, actives largely listed as activators; 0.073% of 360,000 active; also: nearly all actives have a fitted effect of over 60% in size
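Nucleotide exchange assay: 100 nM EPAC1 with 250 nM Rap1B loaded with BODIPY-GDP and 50 uM GDP, room temperature. Fluorescence (480/540 nm) read every 5 min for 30 min; signal change normalized to 6.5 mM cAMP as full agonist.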
EPAC2 antagonist – qHTS for Antagonist of cAMP-regulated guanine nucleotide exchange factor 2 (EPAC2): primary screen; Rap guanine nucleotide exchange factor 4 (Homo sapiens), Q8WZA2; EPAC2 GEF exchange of Rap1B-BODIPY-GDP, fluorescence; Potency, µM (highest dose often 114 µM), for the others: top-dose activity, negative = inhibition, most hits filed as inhibitors; 0.18% of 360,000 active; AID 720708, 2013; also: % is scaled to controls: 0 for no effect and ±100 for the full control effect; nearly all actives have a fitted effect of over 45% in size
RGS4 inh – Inhibitors of Regulator of G Protein Signaling (RGS) 4: qHTS | AID 504845, 2011 | Transcreener GDP fluorescence polarization, RGS4-accelerated GTP hydrolysis | Potency, µM (top dose mostly 114 µM), inactives show at the top dose activity change, negative = inhibition, usual class: inhibitors | Regulator of G-protein signaling 4 (Homo sapiens), P49798 | 0.039% of 390,000 active; also: % is scaled to controls: 0 for no effect and ±100 for the full control effect; nearly all actives have a fitted effect of over 75% in size
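MLSMR compounds (23 nl, pin-transferred) preincubated 10 min at room temperature with a 500nM (2x) first reagent, then RGS4 at 900nM (2x) plus Transcreener GDP mix added; fluorescence polarization (620/688 nm) read before and after 90 min at 30 °C.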
* marks the source's active call; other numbers are inactive results; ? = inconclusive; · = not tested or not shown. Rows were chosen to be rich in hits. Some 1.3% of all compounds tested hit in one or more screens of this group. Calls follow the shape of the dose curve; as a rule, active = well fitted curve in the direction sought with a large enough effect; inconclusive = small, poorly fitted or top-dose-only effect, or another doubt; inactive = no such curve, though single readings can be large; an effect the other way counts as inactive or inconclusive. Potency is read from the fitted curve at half-maximal effect.

SMILES	EPAC1 antagonist	EPAC2 ag	BRCA1 expr act	EPAC1 agonist	EPAC2 antagonist	RGS4 inh
CCCc1nnc(NC(=O)CCC(=O)Nc2ccc(Cl)cc2)s1	18%	4%	-1%	15%	-2%	36%
CCOc1ccc(NC(=O)c2oc3ccccc3c2NC(=O)Cc2ccc(OC)c(OC)c2)cc1	·	·	11µM*	·	·	4%
COc1ccc(CCNC(=O)CSc2nc(N)c(C#N)c(-c3cccs3)c2C#N)cc1OC	32µM*	-3%	-16%	-1%	2%	14%
Cc1ccc(C(=O)CSc2nnc(N)s2)c(C)c1	14%	5%	4.5µM*	9%	3%	8%
O=C(NC(=S)NCC1COc2ccccc2O1)c1ccccc1 (configuration not stated)	-31%	14%	-1%	23%	-4%	-22%
FC(F)(F)c1nc(NCc2cccnc2)c2ccccc2n1	12%	7%	-8%	6%	-9%	-10%
COc1ccc(NC(=O)CNC(=O)c2ccco2)cc1	7%	12%	?	10%	-1%	-24%
Cc1ccc(S(=O)(=O)Nc2ccc3c(c2)C(=O)N([C@H](C)CO)C[C@H](C)[C@@H](CN(C)C(=O)Nc2ccc4c(c2)OCO4)O3)cc1	-8%	-5%	0%	5%	-13%	18%
COc1ccc(NC(=O)NC(=O)c2ccccc2)cc1	-2%	3%	1.1µM*	0%	6%	2%
COc1ccc(Nc2nc3ccc(OC)cc3s2)cc1	-11%	11%	7.9µM*	14%	-11%	9%
O/N=C/c1ccccc1OCc1ccccc1F	-10%	-2%	49%	1%	8%	-13%
COc1ccc(C(=O)N/N=C/C(=O)c2ccccc2)cc1	12%	4%	5.6µM*	11%	0%	19%
Nc1nc(-c2ccc3c(c2)CCCC3)cs1	-2%	15%	3.2µM*	0%	-2%	-50%
O=C(Nc1nnc([C@@H]2C[C@H](O)[C@@H](CO)O2)s1)c1cccc2ccccc12	12%	-1%	8.9µM*	-4%	-12%	·
N#CCC(=O)Nc1ccc(C(=O)NNC(=S)NC2CC2)cc1	-26%	9%	-7%	-15%	1%	-11%
CC(NC(=S)NC1CCCCC1)c1ccc(C(C)(C)C)cc1 (configuration not stated)	-28%	-9%	-95%	-26%	-10%	9%
CCSC1=C(C#N)C(c2cccs2)C(C(=O)OC)=C(C)N1 (configuration not stated)	-23%	2%	-22%	2%	?	-47%
O=C(CSc1n[nH]c(-c2ccccc2)n1)c1ccccc1	-18%	-1%	62%	-23%	0%	-52%
CN(C)C(=O)c1ccc(NC(=O)c2cncc(Br)c2)cc1	0%	6%	11µM*	2%	2%	17%
c1ccc(OCCSc2ncnc3nc[nH]c23)cc1	0%	4%	8.9µM*	7%	8%	-25%
O=C(NNc1nc2ccccc2s1)C1CC1	10%	4%	25%	-1%	1%	-20%
CC(=O)c1cccc(NC(=O)NCc2ccco2)c1	3%	9%	12%	9%	3%	15%
